Experimental data as given in PubChem BioAssay (NCI).
This is part of a sample that, as a whole, favours compounds with a hit. Of some 83,000 tested, about 20% had one in any assay.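 Activity criterion: percent growth below 10, measured after cells in 96-well plates were exposed to a single compound concentration for 48 hours.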 Values without a mark were called inactive. Calls of active or inactive are those of the source.

Assays:
Test in all cases: NCI-60 one-dose screen, 48 h (100 = growth as untreated, 0 = no growth, -100 = all killed)
Conditions in all cases: 10 µM unless noted
T-47D breast = system: T-47D breast
BT-549 breast = system: BT-549 breast
MDA-MB-435 melanoma = system: MDA-MB-435 melanoma
SW-620 colon = system: SW-620 colon
MCF7 breast = system: MCF7 breast
HCT-116 colon = system: HCT-116 colon
HCC-2998 colon = system: HCC-2998 colon
KM12 colon = system: KM12 colon

| Structure (SMILES) | growth (T-47D breast) | growth (BT-549 breast) | growth (MDA-MB-435 melanoma) | growth (SW-620 colon) | growth (MCF7 breast) | growth (HCT-116 colon) | growth (HCC-2998 colon) | growth (KM12 colon) |
| --- | --- | --- | --- | --- | --- | --- | --- | --- |
| CC(=O)C1=C(C)NC(NNc2ccccc2)=NC1c1ccc([N+](=O)[O-])cc1 (stereo not given) | 83.3% | 103% | 77% | 73.6% | 75% | 85.7% | 97% | 67.3% |
| Cc1ccc2c(n1)C(=O)C(Cl)=C(Nc1cccc(C(F)(F)F)c1)C2=O | -41.9% (active) | 123% | 71.3% | -0.806% (active) | -54.7% (active) | -25.9% (active) | 108% | 106% |
| C#C[C@]1(O)CC[C@H]2[C@@H]3CC=C4c5sc(N(C)c6ccccc6)nc5CC[C@]4(C)[C@H]3CC[C@@]21C | 75.2% | 74.6% | 89.9% | 92.3% | 67.3% | 48.4% | 109% | 54.6% |
| CCCc1cc2cc(-n3nc(CC)c4c3CC(C)(C)CC4=O)cc(NC3CCC(O)CC3)c2c(=O)[nH]1 (stereo not given) | 29.6% | 38.7% | 0.0389% (active) | 12.3% | 17.7% | 6.5% (active) | 8.95% (active) | 15.4% |
| Cc1ccc(Nc2nc(SC(C)C)nc(-c3ccccc3)c2C#N)cc1 | 88.4% | 79.6% | 102% | 89.2% | 92.3% | 92.1% | 88.2% | 96.1% |
| CCCCCCCCCCCC(=O)NC(C)(C)C(=O)N1CCCC1C(=O)NC(C)(C)C(=O)NC(C)(C)C(=O)N1CCCC1C(=O)NC(C)(C)C(=O)NC(C)(C)C(=O)N1CCCC1C(=O)NC(C)C(=O)NCCC(=O)NC(C)C(=O)NC(C)(C)C(=O)NC(C)(C)C(=O)NC(C)(C)C(=O)NCCC(=O)NC(C)(C)C(=O)NC(C)(C)C(=O)NC(C)(C)C(=O)NC(C)C(=O)NCCC(=O)O (stereo not given) | -64.3% (active) | -97.1% (active) | -89.9% (active) | -92.3% (active) | -81.5% (active) | -94.8% (active) | -92.4% (active) | -98.5% (active) |
| COc1cccc(N2CCN(C3=C(Cl)C(=O)c4ncccc4C3=O)CC2)c1 | -48.1% (active) | 105% | 3.36% (active) | 14.3% | 19.1% | 1.4% (active) | 106% | 94.5% |
| CC1=C(C)C(=O)C(Nc2ccc3c(c2)OCO3)=C(Br)C1=O | 30.3% | 107% | 103% | 107% | 77.5% | 85.6% | 105% | 97.4% |
| CC(=O)N(O)CCCCCNC(=O)CCC(=O)N(O)CCCCCNC(=O)CCC(=O)N(O)CCCCCN(CCCCCCCCCC[P+](c1ccccc1)(c1ccccc1)c1ccccc1)CCCCCCCCCC[P+](c1ccccc1)(c1ccccc1)c1ccccc1 | -4.99% (active) | -30.7% (active) | 4.44% (active) | 12.2% | 5.05% (active) | 3.76% (active) | 4.2% (active) | 4.3% (active) |
| CN1c2ccccc2Sc2cc(/C=N/Nc3ccnc4cc(Cl)ccc34)ccc21 | 87.4% | 99% | 62.9% | 84.8% | 49.4% | 57.3% | 110% | 86.8% |
| Fc1cccc(Cl)c1/C=N/Nc1nc(N/N=C/c2c(F)cccc2Cl)nc(N2CCCCC2)n1 | 11% | 68.4% | 3.75% (active) | 17.2% | 3.1% (active) | 19.5% | 24.4% | 10.8% |
| Clc1ccc2c(N/N=C/c3c[nH]c4ccccc34)ccnc2c1 | -54.5% (active) | -89.1% (active) | -92.9% (active) | -74.8% (active) | -72% (active) | -91.9% (active) | -92.3% (active) | -77.2% (active) |
| COc1cc(C(=O)c2cc(C(C)=O)c3cccc(C)n23)cc(OC)c1OC | 20.3% | 25.8% | -30.1% (active) | 26% | 20.3% | 16.6% | 61.1% | 29.8% |
| CCCCN1C(=O)/C(=c2\sc3n(c2=O)C2C(NN=3)N(CC)C(=O)N2CC)c2cccc(C)c21 (stereo not given) | 41.4% | 82.4% | -31% (active) | 39.7% | 21.1% | 24.8% | 61.1% | 33.3% |
| COc1cc(C(=O)c2cc(C(C)=O)c3ccc(C)cn23)cc(OC)c1OC | 37.9% | 53.1% | -12.7% (active) | 32.4% | 14.8% | 18.4% | 61.6% | 28.6% |
| CCOP(=O)(OCC)OC[C@]12CC[C@@H](C)[C@H](C)C1C1=CC[C@@H]3[C@@]4(C)CCCNC(C)(C)[C@@H]4CC[C@@]3(C)[C@]1(C)CC2 (stereo not given in full) | 38.2% | 71.7% | 28.4% | -54.7% (active) | -59.8% (active) | -84.5% (active) | -55.1% (active) | 18.2% |
| NCCNC(=O)c1cccc(COc2ccccc2NC(=O)c2cc(Br)c(Br)[nH]2)c1 | 75.9% | 130% | 96.2% | 35.1% | 16.9% | 20.2% | 99.8% | 89.7% |
| CC/C(=C(/c1ccc(Cl)cc1)c1ccc(OCCN)cc1)c1ccccc1 | 93.1% | 129% | 96.7% | 16.5% | 54.9% | 56% | 83.7% | 84.7% |
| CCCCc1nc2c(N)nc3ccccc3c2n1Cc1ccc(OC)cc1 | 65.3% | 72% | 84% | 68.6% | 59.7% | 32.5% | 85.5% | 83.1% |
| COc1cc2cc(Oc3ccc(NC(=O)Nc4ccc(F)c(C(F)(F)F)c4)cc3)c(C)nc2cc1OCCN(C)C | 91.4% | 99% | 98.2% | 53.7% | -89.6% (active) | 107% | 104% | 102% |
| N#Cc1cccc(-c2cc(-c3ccc4c(c3)OCCO4)[nH]n2)c1 | 36.4% | 49.3% | -24.6% (active) | 27.5% | 12.2% | 23.1% | 47.3% | 36.4% |
| NNc1nnc2nc(Nc3ccccc3)nc(Nc3ccc(S(N)(=O)=O)cc3)n12 | 109% | 107% | 108% | 104% | 97.8% | 107% | 104% | 103% |
| COc1ccccc1/C=C1\Oc2ccc(O)c(O)c2C1=O | 86.3% | 89.5% | 93.4% | 105% | 88.2% | 83.7% | 96.8% | 99.7% |
| CC1=C(C)C(=O)C(Nc2cccc(C)c2)=C(Br)C1=O | 4.47% (active) | 106% | 109% | 107% | 75.7% | 76.9% | 111% | 105% |
| CC(Nc1c(C#N)cnc2ccc(-c3cncc(O)c3)cc12)c1ccccc1 (stereo not given) | 6.53% (active) | -18.3% (active) | 25.2% | 10.1% | 0.808% (active) | 3.68% (active) | 19.5% | 4.85% (active) |
| Brc1cccc(-c2cc(-c3cnc4c(c3)OCCO4)n[nH]2)c1 | 40.2% | 67.3% | -29.3% (active) | 25.3% | 10% | 27.4% | 46.7% | 41.6% |
| Cc1ccc(C)c(NC2=C(Cl)C(=O)c3nc(C)ccc3C2=O)c1 | -58% (active) | -5.46% (active) | -82.4% (active) | -49.2% (active) | -58.5% (active) | -74.1% (active) | 17.7% | 36.7% |
| Cc1ccc2c(n1)C(=O)C(Cl)=C(Nc1cccc(C(=O)OC(C)(C)C)c1)C2=O | 59.1% | 102% | 97.9% | 64.3% | 53.3% | 14% | 113% | 99.2% |
| CCC1=Cc2c(OC)cccc2OC12C=Cc1c(OC)cccc1O2 (stereo not given) | 46.8% | 46.6% | -18.8% (active) | 30% | 10.8% | 8.84% (active) | 2.34% (active) | 12.4% |
| CCCCCc1ccc(S(=O)(=O)Nc2cc(-c3csc(N)n3)ccc2OC)cc1 | 83% | 102% | 107% | 110% | 66.1% | 95.1% | 111% | 99.6% |
